Measurements published in the supplement of paper PMC11417369.
Whole data set: some 25,000 sequences, median “ln(normalized median fluorescence intensity)” near 7.1, cut for the highest 2% near 10. For the sample, the highest values were picked, then their nearest neighbours and some sequences at random.

Each sequence was assayed on PfSIP2 AP2 domain 1 (GST-tagged) (assay: gcPBM binding intensity (ln(normalized median fluorescence intensity)); higher = stronger DNA binding).
In short: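 Binding intensity is defined as the maximum Masliner-normalised natural-log median intensity across replicate spots for either probe orientation. It was measured on an Agilent 4 × 180k array of primer-extended double-stranded 36-bp intergenic genomic probes and negative controls, to which GST-tagged P. falciparum DNA-binding domains made in E. coli were applied for 1 h in 1× PBS with 1% milk, 0.2 mg/ml BSA, 0.5% salmon testes DNA and 0.03% Triton X-100. Detection was by Alexa488 anti-GST antibody and scanning at 488 nm.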

Sequence | gcPBM binding intensity (ln)
TAAAAGATAAAATATGCATGTGTAATTTTTTTTTTT [TGCATGCA_site955] | 6.79
TATATAATATAATTGACATGCAACCATTTTCGTGAA [TGCATGCA_site458] | 6.84
TACAACAATTTTTGCACACACCAAAACATAAAATAA [CACACA_site4964] | 7.52
TACATCATCTATAAGGTGCATTTTAGTTCTATTAAA | 10.8
TATATATATATGTATGCATGTTGTTTTTTATTTAAT [TGCATGCA_site343] | 9.27
CATTTGCACCCGCACACACACATAAAAAGAAAAATA [CACACA_site4350] | 11.6
TTCTTAAAAGGAAAGGTGCAACTTTATCATTTTCTT | 10.9
TTAATTACACAAAAAAGTACTTGATATTGTTTATTA [XGTACX_site3449] | 6.85
AGAAAAATAAACAAATGTACAAATTATTACTATATA [XGTACX_site1087] | 6.8
ATATATATATATATAACACACGTGTATTTATCTGTA [CACACA_site5922] | 9.33
TTACTATGTAAACACACATGCAATATATGTTAAGCC [TGCATGCA_site253] | 6.91
TTTTTTAAATATTATTTTTATGAGTAAATATATTAT [GTGCAC_negctrl_site277] | 6.71
ATATGAAAGGTGTACACACGCACACCCAAAAAAATA [CACACA_site2911] | 7.93
TTTTTTTTTTTTGAGGTGCATATATCAGATCAATAT | 10.6
TATTTATGCACGCGTGCACACACATATGAAAAAAGG [CACACA_site9090] | 10.4
AATAGGTGCCTTTTTTCACACACATGTCAACTAAAT [CACACA_site8846] | 9.34
TATTTGATAAATTATACACACACAATATATATAAAA [CACACA_site8625] | 6.94

Sequence | gcPBM binding intensity (ln)
ATATTTTATATATTTGTGCACAATATTATAATATAT | 8.63
CCATTTTAAATATGCACACAGATGCACTAACCCATT [CACACA_site1883] | 10.7
TTTTTTAAAATATATATAATGAATTTTTTTTTTTTT [CACACA_negctrl_site1577] | 7.05
ATTTAATTCGTACATACACACGCACATATATATATA [CACACA_site8415] | 8.85
ATATTTATAAATTGCACACAAATAATAACATTATAT [CACACA_site5322] | 7.13
AATGTGATAATATACACACACGCATATATATATATA [CACACA_site323] | 9.89
GAAAAAAAAAAAAATACACACAAATTGGTATATAAC [CACACA_site6315] | 6.75
TTTTTCATATGACACACACACAAAAATAATGTGGAA [CACACA_site7692] | 6.99
ATGGTATAAAAAAATACACACTTATATATATTCTTA [CACACA_site4427] | 6.86
TAATTATTTTAAAAAGTGCATTAAAAGATATTAAAT [GTGCAC_site9694] | 8.22
AATTTATAAATAATTAATTTGATAAATTATAAAGGG [GTGCAC_negctrl_site544] | 7.02
TATTGTTACTTTATATGTACTAATTAAACATATACA [XGTACX_site6363] | 7.24
TCAACCAAAACATAAGCATGCAATATATTTTTATAC [TGCATGCA_site560] | 7.16
TGAAATTTTATTAATGTGCACATATATTTATTGTTC | 8.56
TTATAATATTAATGTGCACACAATTAAAATATTATA [CACACA_site2046] | 9.4
ACGTTAGGCTTATTTGCACACTTGTATTAAAATTTT [CACACA_site4854] | 7.27
AAAATAAAAAAAATAAATAAAAAAAATAATAATAAA [CACACA_negctrl_site563] | 6.55
